# In PubChem BioAssay (Tox21):
# Inconclusive results are not listed. The source made the active and inactive calls. Unless noted, the call rests on the fitted dose curve; in most records, active means well fitted cell-killing curve with a large enough effect in the repeat runs; inconclusive means weak or mixed curves; inactive means no such curve, though single readings can be large or run the other way.
# Molecular target: Peroxisome proliferator-activated receptor delta (Homo sapiens) (UniProt Q03181)
# Test: qHTS assay to identify small molecule agonists of the peroxisome proliferator-activated receptor delta (PPARd) signaling pathway (AID 743212; calls by dose curve)
# Details: HEK293H PPARd-UAS-bla, beta-lactamase FRET ratio, 17 h; series mostly up to 62.6 µM
# Outline: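 Tox21 library screened in GeneBLAzer PPARd UAS-bla HEK293H cells. After compound treatment at 37 C, a FRET-based beta-lactamase substrate was applied for 2 h and fluorescence recorded.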
# Chain of Peroxisome proliferator-activated receptor delta (Homo sapiens) (Q03181 whole entry, looked up): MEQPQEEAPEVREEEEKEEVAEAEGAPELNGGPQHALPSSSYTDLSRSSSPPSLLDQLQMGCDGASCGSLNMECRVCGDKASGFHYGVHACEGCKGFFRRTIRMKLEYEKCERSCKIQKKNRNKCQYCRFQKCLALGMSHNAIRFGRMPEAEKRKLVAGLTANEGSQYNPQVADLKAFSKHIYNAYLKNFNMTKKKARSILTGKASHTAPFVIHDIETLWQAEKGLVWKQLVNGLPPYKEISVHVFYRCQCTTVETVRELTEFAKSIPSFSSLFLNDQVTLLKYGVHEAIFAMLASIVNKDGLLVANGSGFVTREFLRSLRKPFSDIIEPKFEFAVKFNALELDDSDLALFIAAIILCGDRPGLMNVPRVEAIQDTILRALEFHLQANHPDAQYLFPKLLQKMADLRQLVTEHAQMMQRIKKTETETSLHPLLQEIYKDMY
row,Structure (SMILES),outcome
1,O=C(O)CCSSCCC(=O)O,inactive
2,COc1ccc(-c2cc(=O)c3c(O)cc(O[C@@H]4O[C@H](CO[C@@H]5O[C@@H](C)[C@H](O)[C@@H](O)[C@H]5O)[C@@H](O)[C@H](O)[C@H]4O)cc3o2)cc1O,inactive
3,NNc1nnc(NN)c2ccccc12,inactive
4,O=C(CS(=O)Cc1ccco1)NC/C=C\COc1cc(CN2CCCCC2)ccn1 (stereo not given),inactive
5,COc1cc(N)ccc1C,inactive
6,COc1ccc(S(=O)(=O)N2c3ccc(Cl)cc3[C@@](O)(c3ccccc3Cl)[C@H]2C(=O)N2CCC[C@@H]2C(N)=O)cc1OC,inactive
7,Cc1ccc2c(c1)OCC(=O)CO2,inactive
8,Cc1nc2n(c(=O)c1CCN1CCC(c3noc4cc(F)ccc34)CC1)CCC[C@H]2O,inactive
9,CC(CN)CC(C)(C)CCN (stereo not given),inactive
10,COC(=O)c1ccccc1C(=O)c1ccc(OCCN2CCCCC2)cc1,inactive
11,Nc1nnc(-c2cccc(Cl)c2Cl)c(N)n1,inactive
12,O=C1c2ccccc2C(=O)C1c1ccccc1,inactive
13,CCCCOC(=O)c1ccccc1,inactive

# Test system: not listed separately
# Test: qHTS assay to identify small molecule antagonists of the peroxisome proliferator-activated receptor delta (PPARd) signaling pathway - cell viability counter screen (AID 743213); further: nearly all actives have a fitted effect of over 50% in size
# Details: PPARd-bla HEK293H viability, CellTiter-Glo luminescence, 17 h; series mostly up to 62 µM
# Outline: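 PPARd-bla HEK293H cells (3000/well) got compound plus 300 nM L165041 agonist for 17 h at 37 C. Viability in the same wells came from CellTiter-Glo luminescence after 30 min at room temperature.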
row,Structure (SMILES),outcome
1,C#CC(C)N(C)C(=O)Nc1ccc(Cl)cc1 (stereo not given),inactive
2,CC(C)(C)OC(=O)c1ccc(O)cc1,inactive
3,CCN(C)C(=O)Oc1cccc([C@H](C)N(C)C)c1,inactive
4,CC(=O)c1ccc2c(c1)Cc1ccccc1-2,inactive
5,CCN1CCc2nc(N)oc2CC1,inactive
6,COc1nccnc1NS(=O)(=O)c1ccc(N)cc1,inactive
7,BrCCCCCBr,inactive
8,c1ccc2c(c1)ccc1c3ccccc3ccc21,inactive
9,CCC(C=O)CC,inactive
10,CN(CCOc1ccc(NS(C)(=O)=O)cc1)CCc1ccc(NS(C)(=O)=O)cc1,inactive
11,O=C1c2ccccc2C(=O)N1CCl,inactive
12,CN(C)CCOCCO,inactive
13,CCOC(=O)CC(=O)c1ccccc1,inactive
14,O=C(O)c1ccc(Cl)cc1Cl,inactive
15,CN(C)c1ccc(C=O)cc1,inactive
16,CCOc1cc(NC(C)=O)ccc1C(=O)OC,inactive
17,CC(=C(CCOC(=O)C(C)C)SSC(CCOC(=O)C(C)C)=C(C)N(C=O)Cc1cnc(C)nc1N)N(C=O)Cc1cnc(C)nc1N,inactive
18,C[C@@H](Oc1ccc(CNC(=O)c2cccnc2Oc2ccc3c(c2)OCO3)c(F)c1)C(=O)O,inactive
19,O=C(NCCN1CCOCC1)c1ccc(Cl)cc1,inactive

row,Structure (SMILES),outcome
1,N[C@@H](COP(=O)(O)O)C(=O)O,inactive
2,COCCOCCOCCOCCO,inactive
3,CCCCCCCC/C=C\CCCCCCCC(=O)OCCCC,inactive
4,Cc1ccsc1/C=C/C1=NCCCN1C,inactive
5,CNC(=O)[C@H]1O[C@@H](n2cnc3c(NCc4cc(Cl)ccc4OCc4cc(C)no4)ncnc32)[C@H](O)[C@@H]1N,inactive
6,O=C(O)CCSSCCC(=O)O,inactive
7,COc1ccc(-c2cc(=O)c3c(O)cc(O[C@@H]4O[C@H](CO[C@@H]5O[C@@H](C)[C@H](O)[C@@H](O)[C@H]5O)[C@@H](O)[C@H](O)[C@H]4O)cc3o2)cc1O,inactive
8,NNc1nnc(NN)c2ccccc12,inactive
9,O=C(CS(=O)Cc1ccco1)NC/C=C\COc1cc(CN2CCCCC2)ccn1 (stereo not given),inactive
10,COc1cc(N)ccc1C,inactive
11,COc1ccc(S(=O)(=O)N2c3ccc(Cl)cc3[C@@](O)(c3ccccc3Cl)[C@H]2C(=O)N2CCC[C@@H]2C(N)=O)cc1OC,inactive
12,Cc1ccc2c(c1)OCC(=O)CO2,inactive
13,Cc1nc2n(c(=O)c1CCN1CCC(c3noc4cc(F)ccc34)CC1)CCC[C@H]2O,inactive
14,CC(CN)CC(C)(C)CCN (stereo not given),inactive
15,COC(=O)c1ccccc1C(=O)c1ccc(OCCN2CCCCC2)cc1,inactive
16,Nc1nnc(-c2cccc(Cl)c2Cl)c(N)n1,inactive
17,O=C1c2ccccc2C(=O)C1c1ccccc1,inactive
18,CCCCOC(=O)c1ccccc1,inactive
